# Measurements from PubChem BioAssay.
# Molecular target: Dickkopf-related protein 1 (Homo sapiens) (UniProt O94907)
# Assay: DKK1 binders on small-molecule microarrays, primary screen, biochemical, small-molecule microarray, 635 nm fluorescence scan (AID 1106);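 also: score merges emission near 667 nm with signal to noise over three replicate slides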
# Conditions: DKK1 binding, higher = more signal
# Chain of Dickkopf-related protein 1 (Homo sapiens) (O94907 whole entry, looked up): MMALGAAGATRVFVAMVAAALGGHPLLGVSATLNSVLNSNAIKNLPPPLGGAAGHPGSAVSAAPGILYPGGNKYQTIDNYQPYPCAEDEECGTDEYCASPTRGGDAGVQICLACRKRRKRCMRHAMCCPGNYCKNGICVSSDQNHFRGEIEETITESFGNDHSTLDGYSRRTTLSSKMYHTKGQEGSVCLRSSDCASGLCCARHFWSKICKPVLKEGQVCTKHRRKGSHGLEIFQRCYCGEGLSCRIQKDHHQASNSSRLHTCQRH
row,Structure (SMILES),composite z-score
1,COc1cc2c(cc1O)C(c1ccc(CN3CCCC3)cc1)N(Cc1cc3c(cc1Br)OCO3)CC2 (stereo unspecified),-0.367
2,CCCC[C@@H]1C[C@H]1[C@@H](NC(=O)c1cccs1)c1ccccc1C(F)(F)F,-0.291
3,CCOC(=O)C1=C[C@@H](c2ccccc2)N(S(=O)(=O)c2ccc(C)cc2)[C@H]1c1ccc(OC)cc1,0.0786
4,C=CCC(OC(C)=O)[C@@H]1[C@@H](N(Cc2ccc(-c3cccc(C(F)(F)F)c3)o2)C(=O)Cc2ccc(OC)cc2)c2cc(OCCCO)ccc2N1C(=O)c1ccc(-c2ccccc2)cc1 (stereo partly specified),-0.434
5,C=CC[C@@H](OC(=O)Nc1ccc(SC)cc1)c1ccc(O)c(F)c1,0.183
6,CCCCC=C[C@@H](NC(=O)OCc1ccccc1Cl)c1ccccc1,-0.193
7,C=CCC(OC(C)=O)[C@@H]1[C@@H](N(Cc2cccc3ccccc23)C(=O)Cc2ccc(OC)cc2)c2cc(OCCCO)ccc2N1C(=O)c1ccc(-c2ccccc2)cc1 (stereo partly specified),-0.324
8,CCCC=C(CCC)[C@@H](NP(=O)(c1ccccc1)c1ccccc1)c1ccc(-c2ccccc2)cc1,-0.0014
9,COCCCNC(=O)[C@@]1(CCC(=O)OC(C)(C)C)N=C(c2ccc(OCCCO)cc2)O[C@H]1c1ccccc1N=[N+]=[N-],0.795
10,O=C(Cc1ccccc1)[C@H]1C2C=CCCC(c3ccccc3)=C2CN1Cc1ccccc1 (stereo partly specified),0.191
11,COC(=O)[C@@]1(Cc2ccc(F)cc2)[C@H]2c3cc(C(=O)N4CCCC4)n(Cc4ccc(C)c(F)c4F)c3C[C@H]2CN1C(=O)c1ccccc1,-0.453
12,COc1ccc(C#Cc2ccc3c(c2)[C@]2(C(=O)N3)[C@H](C(=O)O)[C@H]3C(=O)O[C@H](c4ccccc4)[C@H](c4ccccc4)N3[C@@H]2c2ccc(O)cc2)cc1,-0.603
13,CCC#CCN(Cc1ccccc1Br)[C@H](/C=C/C1CC1)[C@@H](O)Cc1ccccc1,-0.642
14,COC(=O)[C@@]1(Cc2ccccc2)[C@H]2c3cc(C(=O)N(C)C)n(Cc4ccc(C)o4)c3C[C@H]2CN1C(=O)c1ccccc1,-1.11
15,CC(C)NC(=O)[C@@]1(C)c2ccccc2C(=O)N(Cc2ccc(OC(F)(F)F)cc2)[C@H]1c1ccc(CO)cc1,-1.25
16,COc1ccc([Si](C)(C)[C@@H]2[C@@H](CC(=O)N3CCC[C@H]3CO)O[C@]3(C(=O)N(Cc4cccc(N5C(=O)COc6ccccc65)c4)c4ccccc43)[C@H]2C)cc1,0.173
17,CCCC[C@@H](O)C1=C(COC)C[C@H]2C(=O)N(C)C(=O)[C@H]2[C@H]1CO,0.339
18,COc1ccc([Si](C)(C)[C@@H]2[C@@H](CC(=O)N(CCO)Cc3ccccc3)O[C@]3(C(=O)N(Cc4cccc(N5CCCCC5=O)c4)c4ccccc43)[C@H]2C)cc1,0.419

row,Structure (SMILES),composite z-score
1,COc1ccc(CCNC(=O)[C@@]2(Sc3ccc(C)cc3)CC(=O)N(Cc3ccccc3C(F)(F)F)[C@@H]2c2ccc(CO)cc2I)cc1,-1.14
2,[N-]=[N+]=Nc1ccccc1[C@@H]1OC(c2ccc(OCCCO)cc2)=N[C@]1(Cc1ccccc1)C(=O)N1CCCCC1,-0.0165
3,Cc1ccc(S[C@]2(C(=O)NCc3ccccc3)CC(=O)N(C3CCCCC3)[C@@H]2c2ccc(CO)cc2I)cc1,-0.358
4,COc1ccc([Si](C)(C)[C@H]2[C@H](CC(=O)N(CCO)Cc3ccccc3)O[C@@]3(C(=O)N(C)c4c(Br)cc(C)cc43)[C@@H]2C)cc1,0.766
5,[N-]=[N+]=Nc1ccccc1[C@@H]1OC(c2ccc(OCCCO)cc2)=N[C@]1(Cc1ccccc1)C(=O)O,-0.347
6,CCCC1(C(=O)OC)C=C2C(=C(C)C(=O)C2C)CN1 (stereo unspecified),-0.238
7,COCC(=C=CC[C@H](O)c1ccccc1OCCO)C[C@H](O)c1ccccn1,-0.0344
8,Oc1ccc2cc[n+](Cc3cc4c(cc3Br)OCO4)cc2c1,-0.14
9,CC(C)[Si]1(C(C)C)OCc2cc(C3CC3)nc(-c3ccc(Oc4ccccc4)cc3)c21,-0.604
10,[N-]=[N+]=Nc1ccccc1C[C@]1(C(=O)N2CCOCC2)COC(c2ccc(OCCCO)cc2)=N1,-0.259
11,[N-]=[N+]=Nc1ccccc1C[C@@]1(C(=O)NCCN2CCOCC2)N=C(c2ccc(OCCCO)cc2)O[C@@H]1c1ccccc1N=[N+]=[N-],0.136
12,CCCCC(CC)C(O)C1C=CC2C(=O)N(C)C(=O)C2N1Nc1ccccc1 (stereo unspecified),-0.0617
13,O=C1N(CCS(=O)(=O)c2ccccc2)c2ccccc2[C@H]2OC(c3ccc(OCCCO)cc3)=N[C@@]12Cc1ccccc1,1.04
14,COc1ccc(C#Cc2ccc3c(c2)[C@]2(C(=O)N3)[C@H](c3ccc(O)cc3)N3[C@H](c4ccccc4)[C@H](c4ccccc4)OC(=O)[C@H]3[C@@H]2C(=O)Nc2nc3ccccc3s2)cc1,0.775
15,CCOc1cc(C(O)C2C=CC3C(=O)NC(=O)C3N2Nc2ccc(Cl)cc2Cl)ccc1O (stereo unspecified),-0.765
16,Cc1ccc(S[C@]2(C(=O)NCC(F)(F)F)CC(=O)N(Cc3cc(C(F)(F)F)cc(C(F)(F)F)c3)[C@@H]2c2ccc(CO)cc2I)cc1,-1.26
17,C=CCC(OC(C)=O)[C@@H]1[C@@H](N(Cc2cc3ccccc3o2)C(=O)Cc2ccc(F)cc2)c2cc(OCCCO)ccc2N1C(=O)Cc1ccc2ccccc2c1 (stereo partly specified),-0.607
18,CO[C@H]1O[C@H](CO)[C@@H](OC(=O)Nc2ccccc2)[C@H](OC(=O)c2cc3ccccc3[nH]2)[C@H]1OC(=O)c1cc2ccccc2[nH]1,0.201
